Test results from PubChem BioAssay (NCATS).
The source made the active and inactive calls. Calls come from the whole dose curve; as a rule, active = well fitted inhibition curve with a large enough effect; inconclusive = small, poorly fitted or top-dose-only effect; inactive = no such curve, though single readings can be large or run the other way.
Potency is the fitted concentration of half-maximal effect.

The molecules below were run against Pyruvate kinase (Leishmania mexicana) (UniProt Q27686) (assay: qHTS Validation Assay for Inhibitors of Leishmania Mexicana Pyruvate Kinase (AID 945;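 for activity change, negative = inhibition: 0% = DMSO only neutral control wells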)). Details: purified L. mexicana pyruvate kinase, enzyme activity, E451W mutant enzyme; series mostly up to 57.5 µM; activity change, negative = inhibition: at the top concentration.
Chain of Pyruvate kinase (Leishmania mexicana) (Q27686 2-499 E452W): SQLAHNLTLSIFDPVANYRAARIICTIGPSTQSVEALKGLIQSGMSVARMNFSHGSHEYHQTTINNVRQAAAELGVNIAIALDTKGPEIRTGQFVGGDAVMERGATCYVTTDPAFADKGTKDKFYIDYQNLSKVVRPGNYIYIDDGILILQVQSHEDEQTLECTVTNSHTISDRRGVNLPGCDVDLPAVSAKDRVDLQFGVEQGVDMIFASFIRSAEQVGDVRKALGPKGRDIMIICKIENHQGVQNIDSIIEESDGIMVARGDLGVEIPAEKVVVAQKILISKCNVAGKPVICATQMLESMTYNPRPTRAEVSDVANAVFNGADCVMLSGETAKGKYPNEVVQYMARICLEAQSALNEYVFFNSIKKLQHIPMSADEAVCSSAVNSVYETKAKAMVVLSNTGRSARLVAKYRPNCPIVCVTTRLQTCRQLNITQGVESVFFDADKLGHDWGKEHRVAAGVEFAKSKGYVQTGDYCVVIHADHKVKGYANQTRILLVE
Text: NIH Molecular Libraries Screening Centers Network [MLSCN]
NIH Chemical Genomics Center [NCGC]
PI names: Malcom Walkinshaw, Hugh Morgan and Linda Gilmore
University of Edinburgh, Edinburgh, UK
Species of Leishmania are responsible for a wide spectrum of diseases throughout the tropics and subtropics, ranging from self-healing ulcers to highly disfiguring lesions and serious, often lethal visceral diseases, such as kala-azar. In Leishmania spp. it has been shown that both sugar uptake and gluconeogenesis are necessary to synthesize sufficient hexose-phosphate required for the production of glycoconjugates and the intracellular polysaccharide mannan which are essential for both replication and virulence of the parasites. Therefore, most of the enzymes participating in glycolysis and gluconeogenesis are expected to be essential (Naderer et al., 2006). The assay described here targets pyruvate kinase from Leishmania mexicania (LmPYK) that was obtained as a highly purified preparation from the University of Edinburgh (E451W mutant was provided). A 1536 well assay protocol was set up and validated by screening the LOPAC library in triplicate as an eight point concentration-titration series using the qHTS platform developed at the NCGC.
NCGC Assay Protocol Summary:
Three uL of substrate mix (final concentrations, 50 mM imidazole pH 7.2, 50 mM KCl, 7 mM MgCl2, 0.5 mM PEP, 0.1 mM ADP, 0.01% Tween 20, 0.05% BSA) was dispensed into white solid medium binding Greiner 1536 well plates. 23 nL of compound were delivered by a pin tool and 1 uL of enzyme mix (final concentration, 0.2 nM LmPYK, 50 mM imidazole pH 7.2, 0.05% BSA) was added. Plates were covered with stainless steel gasket-lined lids and incubated at room temperature for 1 hour. Two uL of detection and kinase stop mix (PKLight, Lonza) was added, and luminescence read by a ViewLux (Perkin Elmer) at 2 second exposure/plate using 2x binning. Controls on each plate were as follows: column 1, sixteen-point titration (1:2 dilutions) in duplicate the LmPK activator LOPAC-C8145 beginning at 57 uM final concentration; column 2, sixteen-point titration (1:2 dilutions) in duplicate activator LOPAC-S4063 beginning at 57 uM final concentration; column 3, column 4 DMSO only. Data were normalized to the neutral control (column 3).
`C[N+]1(C)[C@@H]2CC[C@H]1CC(OC(=O)[C@@H](CO)c1ccccc1)C2` (stereo partly specified) was tested, and the Potency was “inactive”. For `COc1ccc2c(c1OC)C(=O)O[C@H]2[C@H]1c2cc3c(cc2CCN1C)OCO3`, the “activity change, negative = inhibition” value was -9.13% (inactive). For `CS(=N)(=O)CC[C@@H](N)C(=O)O` (stereo partly specified), the “activity change, negative = inhibition” value was -9.58% (inactive). In the case of `CCCCCCC(C)(C)c1ccc([C@@H]2C[C@H](O)CC[C@@H]2CCCO)c(O)c1`, the “activity change, negative = inhibition” value is reported as -2.68% (inactive). With `COc1cc(C=C(C#N)C#N)cc(O)c1O` the “activity change, negative = inhibition” value was -8.57% (inactive). With `N#C/C(=C\c1ccc(O)c(O)c1)C(N)=S` the “activity change, negative = inhibition” value was 10.4% (inactive). In the case of `CC[C@@]1(c2ccc(N)cc2)CCC(=O)NC1=O`, the “activity change, negative = inhibition” value is reported as 5.15% (inactive). In the case of `CN1CC[C@]2(C)c3cc(O)ccc3N(C)[C@@H]12`, the “activity change, negative = inhibition” value is reported as -27.3% (inactive). In the case of `O=C(OC1CCN(CCCl)CC1)C(c1ccccc1)c1ccccc1`, the “activity change, negative = inhibition” value is reported as -10.7% (inactive). For `COc1ccc(OC)c([C@H](O)[C@H](C)N)c1`, the “activity change, negative = inhibition” value was -4.72% (inactive). For `C[C@]12CC[C@H](O)C[C@@H]1CC[C@H]1[C@H]2CC[C@]2(C)C(=O)CC[C@@H]12`, the “activity change, negative = inhibition” value was -4.92% (inactive). `CCc1c(C(=O)OC)ncc2[nH]c3cc(OC)c(OC)cc3c12` was tested, and the “activity change, negative = inhibition” value was -4.3% (inactive). `CCCN(CCC)C(=O)Cc1c(-c2ccc(Cl)cc2)nc2c(Cl)cc(Cl)cn12` was tested, and the “activity change, negative = inhibition” value was 8.02% (inactive). With `C[C@H]1OC[C@@H](C[N+](C)(C)C)O1` the “activity change, negative = inhibition” value was -5.24% (inactive). In the case of `CC(C)N(CC[C@@](C(N)=O)(c1ccccc1)c1ccccn1)C(C)C`, the Potency is reported as “inactive”. For `C[C@H](NC(C)(C)C)C(=O)c1cccc(Cl)c1`, the “activity change, negative = inhibition” value was -4.7% (inactive). In the case of `C#CCN(C)[C@@H](C)Cc1ccccc1`, the “activity change, negative = inhibition” value is reported as -10.3% (inactive). For `NCC#Cc1ccccc1`, the “activity change, negative = inhibition” value was -2.55% (inactive). `NNCc1cccc(O)c1` was tested, and the Potency was 10 µM (active). `NC[C@H](O)c1ccc(O)cc1` was tested, and the “activity change, negative = inhibition” value was -4.81% (inactive). In the case of `CCCCN1C2CCC1CC(OC(c1ccc(F)cc1)c1ccc(F)cc1)C2` (stereo unspecified), the “activity change, negative = inhibition” value is reported as 7.85% (inactive).
